BCR signal inh: inhibitors of chronic active B-cell receptor signaling; ABC-DLBCL IkBa-CBG/CBR reporter, luminescence ratio, 4 h; Potency, µM (series often up to 46.1 µM), usual class: inhibitors; 0.05% of 340,000 active; active means well fitted inhibition curve with a large enough effect in the signal ratio, with a control signal flat, not every such curve was filed as active; inconclusive means small, poorly fitted or top-dose-only effect, or effect the other way, or a change in a side signal; the % refers to the signal ratio
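Cell line TMD8 (human ABC DLBCL), stably expressing tet-inducible CBG68-IkBa fusion and CBR; IMDM/0.5% FBS; cpd up to 46 uM; dox induction, 4 h, 37C/5% CO2; dual luminescence; green/red ratio; MG132 control.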
aSyn rescue: inhibitors of alpha-synuclein toxicity in yeast. 0.14% of 370,000 active. Yeast expressing alpha-synuclein, growth rescue, BacTiter-Glo, 24 h. Potency, µM (highest dose often 46.1 µM), usual class: activators; further: nearly all actives have a fitted effect of over 65% in size
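Readout is rescue of growth in alpha-synuclein-expressing yeast, so inhibitors of toxicity appear as activators. Growth after 24 hr at 30 deg C in galactose medium is quantified by luminescence.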
FUS yeast rescue: FUS proteinopathy suppression in yeast. S. cerevisiae FUS-expressing, growth rescue, OD600, 24 h. Potency, µM (doses to about 76.6 µM), hits mostly activators. 0.24% of 390,000 active. AID 1347120; further: nearly all actives have a fitted effect of over 55% in size
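Compound concentration series was pinned onto galactose-induced FUS-expressing yeast seeded at OD 0.005. Plates sat 24hr at 30C; absorbance at 600 nm gave growth. DMSO served as background control.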
uPA surface inh: cell surface uPA generation inhibition | cell surface uPA generation assay, qHTS | Potency, µM (titrated, usually from 38.3 µM), usual class: inhibitors | 0.31% of 330,000 active | AID 540303; active means well fitted inhibition curve with a large enough effect; inconclusive means small, poorly fitted or top-dose-only effect; inactive means no such curve, though single readings can be large or run the other way; tested in mouse RAW 264.7 cells; further: nearly all actives have a fitted effect of over 55% in size
Abeta rescue: restores growth of yeast expressing A-beta42 peptide | yeast expressing A-beta42, growth rescue, OD600, 48 h; response scale: 0% DMSO, 100% iron-clioquinol control | Potency, µM (titrated, usually from 46.1 µM), most hits filed as activators | 0.063% of 410,000 active; further: nearly all actives have a fitted effect of over 55% in size
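Growth rescue measured by 600 nm absorbance after 48 h yeast culture at 30 C with compound. Values normalized between DMSO and an equimolar ferric chloride plus clioquinol control.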
TDP43 rescue: inhibitors of TDP-43 toxicity in yeast; TDP-43 expressing yeast growth rescue, BacTiter-Glo, 24 h; Potency, µM (series often up to 46.1 µM), actives largely listed as activators; 1.8% of 410,000 active; further: nearly all actives have a fitted effect of over 50% in size
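Yeast expressing TDP-43 (pregrown in raffinose, seeded at OD600=0.02 in galactose medium) exposed to compounds 24 hr at 30 deg C. Growth read by BacTiter-Glo luminescence; rescue of toxicity appears as increased signal.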
Of the large screens only hits and unclear results are named; the others gave an inactive call. Most compounds without a hit are left out; they make up all but 2.3% or so of the library. Unless noted, the call rests on the fitted dose curve; in most records, active means well fitted curve in the direction sought with a large enough effect; inconclusive means small, poorly fitted or top-dose-only effect, or another doubt; inactive means no such curve, though single readings can be large; an effect the other way counts as inactive or inconclusive.

CCCCCC(=O)N[C@@H](c1ccccc1)[C@@H](O)C(=O)O[C@H]1C[C@@]2(O)[C@@H](OC(=O)c3ccccc3)C3[C@](C)(C(=O)[C@H](O)C(=C1C)C2(C)C)[C@@H](OC1OCC(O)C(O)C1O)C[C@H]1OC[C@@]31OC(C)=O (stereo partly specified)	uPA surface inh inconclusive
CC(=O)c1ccc2c(c1)OCO2	none
CS(=O)(=O)c1ccc(C2=C(CNC(=O)c3cccs3)[C@H]3CC[C@@H](C2)N3Cc2ccccc2)cc1	none (no result: BCR signal inh, uPA surface inh)
COc1ccc2c(c1)OC[C@H]1[C@H]2N2C(=O)c3ccc(F)cc3NC(=O)[C@@]2(C)[C@H]1c1ccccc1	uPA surface inh inconclusive, TDP43 rescue inconclusive (no result: BCR signal inh)
CN(C)C(=O)Oc1cccc(NC(=O)c2ccccc2C(F)(F)F)c1	none
CSc1ccc(CN2CCN(C(=O)COc3ccc(C)cc3)CC2)cc1	none
O=P(NC1CCCCC1)(Oc1ccccc1)Oc1ccccc1	Abeta rescue inconclusive (no result: BCR signal inh)
COc1ccc(-c2nc(CSCC(=O)N3CCN(c4ccc(F)cc4)CC3)c(C)o2)cc1	FUS yeast rescue inconclusive, TDP43 rescue inconclusive (no result: BCR signal inh, aSyn rescue, uPA surface inh)
Cn1ncnc2c(=O)n(C)c(=O)nc1-2	BCR signal inh inconclusive, uPA surface inh 1.1µM, TDP43 rescue inconclusive
COc1ccc(OCCCC(=O)Nc2nc(-c3ccccn3)cs2)cc1	BCR signal inh inconclusive, Abeta rescue inconclusive, TDP43 rescue 11µM
O=C(Nc1ccc2c(c1)OCCO2)c1cccn(Cc2cccc([N+](=O)[O-])c2)c1=O	none (no result: aSyn rescue, uPA surface inh)
Cc1cc([N+](=O)[O-])ccc1N	BCR signal inh inconclusive
COc1cc2c(c(OC)c1OC)-c1ccc(O)cc1C(NC(C)=O)CC2 (stereo unspecified)	none (no result: BCR signal inh)
O=C(Nc1nnc(-c2ccc3c(c2)CCCC3)o1)c1ccccc1	BCR signal inh inconclusive, aSyn rescue inconclusive, uPA surface inh 10µM, Abeta rescue inconclusive, TDP43 rescue 5.01µM
Cc1cccc(C)c1NC(=O)c1cccn(Cc2ccc3c(c2)OC(F)(F)O3)c1=O	FUS yeast rescue inconclusive, TDP43 rescue 20µM
CN1Cc2cnnn2-c2ccccc2C1C#N (stereo unspecified)	uPA surface inh inconclusive (no result: BCR signal inh)
O=c1oc2ccccc2c(O)c1[C@H]1c2ccc(O)cc2Oc2c1c(=O)oc1ccccc21	BCR signal inh inconclusive, aSyn rescue 0.562µM, TDP43 rescue 5.62µM
COC(=O)C1=C(c2cccc(OCc3ccccc3)c2)C[C@@H]2CC[C@H]1N2C(=O)NCc1ccc2[nH]ccc2c1	BCR signal inh inconclusive, FUS yeast rescue 8.9µM, uPA surface inh inconclusive
CC(=O)O[C@@]12CO[C@@H]1C[C@H](OC1OCC(O)C(O)C1O)[C@@]1(C)C(=O)[C@H](O)C3=C(C)[C@@H](OC(=O)[C@H](O)[C@@H](NC(=O)c4ccccc4)c4ccccc4)C[C@@](O)([C@@H](OC(=O)c4ccccc4)C12)C3(C)C (stereo partly specified)	FUS yeast rescue 10µM, uPA surface inh inconclusive
C/C=C/c1ccc2c(c1)OCO2	none
CCc1ccc(N2C(=O)NC(=O)/C(=C\C=C\c3ccco3)C2=O)cc1	uPA surface inh 8.9µM
CCOC(=O)C1(c2ccccc2)CCN(CCC(=O)Nc2ccccc2OC)CC1	none
Cc1ccsc1-c1nc(CSCC(=O)N2CCN(c3ccccc3)CC2)c(C)o1	BCR signal inh inconclusive, uPA surface inh inconclusive, TDP43 rescue 13µM
CC(C)N=C(NC(C)C)N1CC1	none (no result: BCR signal inh, uPA surface inh)
CC12CCC(=O)C=C1CCC1C2CCC2(C)C(O)CCC12 (stereo unspecified)	BCR signal inh inconclusive
C=C1[C@@H](O)[C@H](Cc2ccccc2)N(Cc2ccccc2Br)S1(=O)=O	uPA surface inh 10µM, TDP43 rescue inconclusive (no result: BCR signal inh)
CN1C[C@H]2CON(C)[C@H]2C[C@H]1c1cccc(Br)c1	none (no result: BCR signal inh)
O=C(Nc1ccccn1)NC12CC3CC(CC(C3)C1)C2	TDP43 rescue 3.16µM
CC1C(c2ccccc2)OCCN1C (stereo unspecified)	none (no result: BCR signal inh, FUS yeast rescue)
COc1cc2c(c(OC)c1OC)-c1ccc(O)c(=O)cc1[C@@H](NC(C)=O)CC2	BCR signal inh inconclusive, uPA surface inh 8.9µM
C[C@@]12C(=O)Nc3ccc(F)cc3C(=O)N1[C@H]1c3ccccc3OC[C@@H]1[C@@H]2c1ccccc1	BCR signal inh inconclusive, FUS yeast rescue inconclusive, uPA surface inh inconclusive, TDP43 rescue 14.1µM
CC(=O)c1sc(NC(=O)CCS(=O)(=O)c2ccc(C)cc2)nc1C	BCR signal inh inconclusive, uPA surface inh 11.2µM
Cc1ccccc1-c1nc2ccccc2c(=O)n1C	none
O=C1N(c2ccc(Cl)cc2)C(c2cccnc2)N2CCCN12 (stereo unspecified)	BCR signal inh inconclusive, aSyn rescue inconclusive, TDP43 rescue 35µM
O=S(=O)(NC1CCCCCCC1)OCC(Cl)(Cl)Cl	TDP43 rescue 35µM
Cc1ccccc1-n1c(O)c(C=Nc2ccc(N(C)C)cc2)c(=O)[nH]c1=O	none
N#Cc1ccccc1NC(=O)c1cccn(Cc2ccccc2)c1=O	TDP43 rescue 22µM (no result: aSyn rescue, uPA surface inh)
Cc1cc(OCC(=O)NC(Cc2ccc(Cl)cc2)C(=O)O)c2c3c(c(=O)oc2c1)CCCC3 (stereo unspecified)	none
S=C(NCCc1ccccc1)N1Cc2ccccc2-n2nncc2C1	TDP43 rescue 22.4µM (no result: BCR signal inh, uPA surface inh)
O=C(CSc1ccc(Cl)cc1)NC1=NN(c2ccccc2)C(=O)C1	TDP43 rescue inconclusive
CCCCc1ccc(NC2=NCCCS2)cc1	none
O=[N+]([O-])c1ccc(N2CCN(C(=S)NCc3ccc(Cl)cc3)CC2)cc1	uPA surface inh inconclusive, Abeta rescue 5.6µM, TDP43 rescue inconclusive
CC(C)CC(NC(=O)CCCNC(=O)CCC(=O)OC1O[C@H]2OC3(C)CC[C@H]4[C@H](C)CCC(C1C)C24OO3)C(=O)O (stereo partly specified)	TDP43 rescue 20µM
C[C@H]1[C@H](OC(=O)CCC(=O)NCc2ccc(C(=O)O)cc2)O[C@@H]2O[C@@]3(C)CC[C@H]4[C@H](C)CC[C@@H]1C24OO3	TDP43 rescue 22.4µM
CCCCC(CC)CNCC(O)c1ccccc1 (stereo unspecified)	none
COC(=O)C1=C(c2ccc(F)cc2F)C[C@@H]2CC[C@H]1N2C(=O)N1CCCC1	none
O=C1NC(=O)C(CCc2ccncc2)(CCc2ccccn2)C(=O)N1c1ccc(Br)cc1 (stereo unspecified)	none
CCC(C)NC(=O)c1c(N)n(CCCOC)c2nc3ccccc3nc12 (stereo unspecified)	BCR signal inh inconclusive, TDP43 rescue 25µM

High-throughput results: PubChem, National Center for Advancing Translational Sciences (NCATS)
